# PubChem BioAssay (EPA / NIEHS)
# Records with an inconclusive call do not appear. More than one record can exist for a structure, and the calls need not agree. Calls of active or inactive are those of the source. The calls were made as follows: active = hit-call score of the fitted dose curve at least 0.9, where 1 is the maximum; inconclusive = response in the unintended direction; inactive = score below 0.9.
# How the values were obtained:
# [1] = target: human Neonicotinoid receptor (NNR), CHRNA2 (gene 1135) (UniProt Q15822); test: NVS_LGIC_hNNR_NBungSens: NovaScreen (NVS) Ligand-Gated Ion Channel Assay for human Neonicotinoid receptor (NNR) (AID 2283313)
# Chain of human Neonicotinoid receptor (NNR), CHRNA2 (gene 1135) (Q15822 whole entry, looked up): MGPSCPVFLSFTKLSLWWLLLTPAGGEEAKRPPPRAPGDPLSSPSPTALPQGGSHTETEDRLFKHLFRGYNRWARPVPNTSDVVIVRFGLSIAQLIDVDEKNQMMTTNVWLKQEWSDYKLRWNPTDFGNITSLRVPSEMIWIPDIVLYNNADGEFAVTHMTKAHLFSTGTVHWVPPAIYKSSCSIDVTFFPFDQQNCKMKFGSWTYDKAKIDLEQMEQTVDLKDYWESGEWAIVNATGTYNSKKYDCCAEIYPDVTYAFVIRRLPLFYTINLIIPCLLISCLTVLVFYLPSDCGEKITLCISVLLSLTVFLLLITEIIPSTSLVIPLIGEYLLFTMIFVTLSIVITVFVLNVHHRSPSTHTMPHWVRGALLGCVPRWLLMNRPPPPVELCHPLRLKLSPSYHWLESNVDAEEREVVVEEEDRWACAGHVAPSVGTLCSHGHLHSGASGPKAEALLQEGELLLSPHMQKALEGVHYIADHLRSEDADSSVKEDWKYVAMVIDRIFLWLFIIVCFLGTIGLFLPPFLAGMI
# Procedure, shortened: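 Compounds first screened in duplicate at 25 uM, then actives re-tested in single-replicate dose series up to 50 uM. Binding measured as displacement of specific radioligand from neuroblastoma membrane receptors after 2 h, scintillation read on filters.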
# [2] = target: rat Neurokinin-1 Receptor (NK1), Tacr1 (gene 24807) (UniProt P14600); test: NVS_GPCR_rNK1: NovaScreen (NVS) G Protein-Coupled Receptor Assay for rat Neurokinin-1 Receptor (NK1) (AID 2283309)
# Chain of rat Neurokinin-1 Receptor (NK1), Tacr1 (gene 24807) (P14600 whole entry, looked up): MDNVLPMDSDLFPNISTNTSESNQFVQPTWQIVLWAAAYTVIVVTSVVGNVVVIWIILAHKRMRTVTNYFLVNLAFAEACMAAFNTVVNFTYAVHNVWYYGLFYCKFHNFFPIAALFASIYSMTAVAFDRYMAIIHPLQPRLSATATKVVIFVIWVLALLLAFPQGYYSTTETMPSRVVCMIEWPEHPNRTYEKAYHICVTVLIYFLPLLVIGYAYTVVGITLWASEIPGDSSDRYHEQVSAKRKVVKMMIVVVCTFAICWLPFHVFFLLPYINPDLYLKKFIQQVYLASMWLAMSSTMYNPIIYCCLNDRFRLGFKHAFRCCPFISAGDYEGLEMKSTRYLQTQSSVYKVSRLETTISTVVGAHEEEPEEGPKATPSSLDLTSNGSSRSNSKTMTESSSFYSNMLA
# Procedure, shortened: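 Competitive radioligand binding to NK1 in rat submaxillary membranes, 1 h incubation, filtration and scintillation read-out. Compounds first screened at 25 uM in duplicate, then concentration-response for actives; signal loss relative to DMSO.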
# [3] = target: Metabotropic glutamate receptor 1 (Rattus norvegicus) (UniProt P23385); test: NVS_GPCR_rmMGluR1: NovaScreen (NVS) G Protein-Coupled Receptor Assay for rat Glutamate Metabotropic Receptor 1 (MGluR1) (AID 2283305)
# Chain of Metabotropic glutamate receptor 1 (Rattus norvegicus) (P23385 whole entry, looked up): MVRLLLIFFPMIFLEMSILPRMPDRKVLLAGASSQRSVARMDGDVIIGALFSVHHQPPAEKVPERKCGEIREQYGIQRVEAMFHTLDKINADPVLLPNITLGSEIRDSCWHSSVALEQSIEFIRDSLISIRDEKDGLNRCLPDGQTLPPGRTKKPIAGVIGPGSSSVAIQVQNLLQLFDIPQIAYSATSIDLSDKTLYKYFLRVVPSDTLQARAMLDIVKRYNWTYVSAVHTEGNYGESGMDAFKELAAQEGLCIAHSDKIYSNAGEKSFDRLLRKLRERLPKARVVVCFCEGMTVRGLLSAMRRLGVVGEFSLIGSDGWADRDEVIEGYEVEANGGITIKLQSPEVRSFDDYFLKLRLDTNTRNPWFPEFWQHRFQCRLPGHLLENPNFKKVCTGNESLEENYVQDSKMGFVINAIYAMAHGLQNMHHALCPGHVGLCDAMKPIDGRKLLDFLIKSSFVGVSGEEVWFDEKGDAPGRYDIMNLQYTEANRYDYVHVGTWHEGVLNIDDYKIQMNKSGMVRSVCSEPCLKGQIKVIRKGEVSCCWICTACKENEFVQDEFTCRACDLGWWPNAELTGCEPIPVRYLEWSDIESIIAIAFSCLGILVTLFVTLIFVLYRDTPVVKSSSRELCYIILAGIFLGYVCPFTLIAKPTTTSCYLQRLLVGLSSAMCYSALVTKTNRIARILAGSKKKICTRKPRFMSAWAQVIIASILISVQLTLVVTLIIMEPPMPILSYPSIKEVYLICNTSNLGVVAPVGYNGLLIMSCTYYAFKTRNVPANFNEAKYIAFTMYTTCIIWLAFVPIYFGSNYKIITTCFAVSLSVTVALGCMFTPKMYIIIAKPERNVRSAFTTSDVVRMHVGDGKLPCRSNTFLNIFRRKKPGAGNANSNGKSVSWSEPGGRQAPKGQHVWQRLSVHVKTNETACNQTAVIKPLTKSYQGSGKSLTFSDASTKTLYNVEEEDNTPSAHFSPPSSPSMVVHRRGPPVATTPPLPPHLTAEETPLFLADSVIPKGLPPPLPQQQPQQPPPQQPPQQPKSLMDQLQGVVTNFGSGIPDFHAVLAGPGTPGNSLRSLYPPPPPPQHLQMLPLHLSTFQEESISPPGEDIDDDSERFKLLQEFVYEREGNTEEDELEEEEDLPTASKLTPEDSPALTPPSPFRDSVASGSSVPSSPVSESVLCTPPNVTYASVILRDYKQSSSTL
# Procedure, shortened: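 Binding to native receptor from rat cerebellum extract, measured as displacement of a radioligand (scintillation counting, filter separation) after 1 hour. Compounds tested at 25 uM in duplicate, then titrated to a 50 uM maximum.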
# [4] = target: rat Gamma-Aminobutyric Acid Type B Receptor (GABBR), Gabbr1 (gene 81657) (UniProt Q9Z0U4); test: NVS_GPCR_rGABBR: NovaScreen (NVS) G Protein-Coupled Receptor Assay for rat Gamma-Aminobutyric Acid Type B Receptor (GABBR) (AID 2283301)
# Method: NVS_GPCR_rGABBR is a biochemical, single-readout assay that uses extracted gene-proteins from Rat cortical membranes in a tissue-based cell-free assay. Measurements were taken 1 hour after chemical dosing in a 96-well plate.NVS_GPCR_rGABBR is one of one assay component(s) measured or calculated from the NVS_GPCR_rGABBR assay. It is designed to make measurements of radioligand binding, a form of binding reporter, as detected with scintillation counting signals by Filter-based radiodetection technology.Data from the assay component NVS_GPCR_rGABBR was analyzed into 1 assay endpoint. This assay endpoint, NVS_GPCR_rGABBR, was analyzed in the positive analysis fitting direction relative to DMSO as the negative control and baseline of activity. Using a type of binding reporter, loss-of-signal activity can be used to understand changes in the binding as they relate to the gene Gabbr1. Furthermore, this assay endpoint can be referred to as a primary readout, because the performed assay has only produced 1 assay endpoint. To generalize the intended target to other relatable targets, this assay endpoint is annotated to the gpcr intended target family, where the subfamily is metabotropic glutamate receptor. […]
# [5] = target: rat Neurotensin Receptor (NTS), Ntsr1 (gene 366274) (UniProt P20789); test: NVS_GPCR_rNTS: NovaScreen (NVS) G Protein-Coupled Receptor Assay for rat Neurotensin Receptor (NTS) (AID 2283308)
# Chain of rat Neurotensin Receptor (NTS), Ntsr1 (gene 366274) (P20789 whole entry, looked up): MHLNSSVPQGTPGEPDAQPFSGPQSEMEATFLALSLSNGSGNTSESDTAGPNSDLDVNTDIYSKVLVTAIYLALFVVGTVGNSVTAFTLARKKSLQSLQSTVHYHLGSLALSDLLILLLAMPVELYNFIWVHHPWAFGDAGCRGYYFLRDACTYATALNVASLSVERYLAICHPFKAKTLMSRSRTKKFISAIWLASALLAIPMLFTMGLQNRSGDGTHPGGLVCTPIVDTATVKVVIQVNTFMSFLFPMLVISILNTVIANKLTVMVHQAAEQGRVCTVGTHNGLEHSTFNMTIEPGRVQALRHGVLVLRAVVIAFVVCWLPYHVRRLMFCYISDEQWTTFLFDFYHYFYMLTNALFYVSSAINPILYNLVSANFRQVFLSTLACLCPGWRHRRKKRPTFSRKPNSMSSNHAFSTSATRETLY
# Method: (§1) NVS_GPCR_rNTS is a biochemical, single-readout assay that uses extracted gene-proteins from Rat forebrain membranes in a tissue-based cell-free assay. Measurements were taken 1 hour after chemical dosing in a 48-well plate.NVS_GPCR_rNTS is one of one assay component(s) measured or calculated from the NVS_GPCR_rNTS assay. It is designed to make measurements of radioligand binding, a form of binding reporter, as detected with scintillation counting signals by Filter-based radiodetection technology.Data from the assay component NVS_GPCR_rNTS was analyzed into 1 assay endpoint. This assay endpoint, NVS_GPCR_rNTS, was analyzed in the positive analysis fitting direction relative to DMSO as the negative control and baseline of activity. […] Furthermore, this assay endpoint can be referred to as a primary readout, because the performed assay has only produced 1 assay endpoint. […]
# (§2) Binding assays used specific radioligands (tritiated, iodinated) with non-radioactive competitive displacement ligands in agonist or antagonist protocols (as indicated) and various reference compounds and inhibitors to titrate specific binding to receptors and transporters. Most enzyme assays (CYPs, kinases, phosphatases, proteases, HDACs) used recombinant protein and specific substrates (fluorescence mostly, some colorimetric and radioactive) and inhibitors, followed by a biochemical separation of substrate and product. […]
# [6] = target: rat Opioid Receptor, Non-selective Sodium (Na+) Binding, Oprm1 (gene 25601) (UniProt P33535); test: NVS_GPCR_rOpiate_NonSelectiveNa: NovaScreen (NVS) G Protein-Coupled Receptor Assay for rat Opioid Receptor, Non-selective Sodium (Na+) Binding (AID 2283311)
# Chain of rat Opioid Receptor, Non-selective Sodium (Na+) Binding, Oprm1 (gene 25601) (P33535 whole entry, looked up): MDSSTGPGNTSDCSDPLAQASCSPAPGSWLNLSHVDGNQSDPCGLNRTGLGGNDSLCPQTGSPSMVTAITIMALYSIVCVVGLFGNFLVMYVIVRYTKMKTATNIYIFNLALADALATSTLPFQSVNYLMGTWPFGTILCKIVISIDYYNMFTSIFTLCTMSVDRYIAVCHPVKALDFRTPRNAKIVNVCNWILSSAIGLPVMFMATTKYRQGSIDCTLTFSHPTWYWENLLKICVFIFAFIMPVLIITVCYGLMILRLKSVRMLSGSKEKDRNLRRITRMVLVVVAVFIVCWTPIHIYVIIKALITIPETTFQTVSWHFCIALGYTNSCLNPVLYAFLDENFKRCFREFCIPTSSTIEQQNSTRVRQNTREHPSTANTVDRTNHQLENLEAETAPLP
# Procedure, shortened: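 Filtration radioligand binding on rat forebrain membrane preparations, read 1.5 h after dosing. Single-concentration 25 µM primary screen in duplicate, followed by singleton concentration series to 50 µM max for actives; DMSO baseline.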
# [7] = target: rat Corticotropin Releasing Factor Receptor (CRF), Crhr1 (gene 58959) (UniProt P35353); test: NVS_GPCR_rCRF: NovaScreen (NVS) G Protein-Coupled Receptor Assay for rat Corticotropin Releasing Factor Receptor (CRF) (AID 2283300)
# Chain of rat Corticotropin Releasing Factor Receptor (CRF), Crhr1 (gene 58959) (P35353 whole entry, looked up): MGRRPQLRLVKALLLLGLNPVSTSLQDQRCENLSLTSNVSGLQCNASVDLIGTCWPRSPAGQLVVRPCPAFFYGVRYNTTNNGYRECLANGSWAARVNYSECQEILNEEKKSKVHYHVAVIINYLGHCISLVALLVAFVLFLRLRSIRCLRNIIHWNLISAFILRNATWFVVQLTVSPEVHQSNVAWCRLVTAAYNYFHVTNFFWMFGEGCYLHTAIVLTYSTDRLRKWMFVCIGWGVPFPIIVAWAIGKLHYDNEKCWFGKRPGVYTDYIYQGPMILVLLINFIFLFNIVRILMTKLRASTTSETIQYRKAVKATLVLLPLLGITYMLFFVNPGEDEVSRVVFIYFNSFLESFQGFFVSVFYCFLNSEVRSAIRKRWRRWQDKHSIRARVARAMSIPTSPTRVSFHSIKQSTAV
# Method: as §1, with “NVS_GPCR_rCRF” for “NVS_GPCR_rNTS”, “cortical” for “forebrain”, “2 hours” for “1 hour”, “96-well plate.NVS_GPCR_rCRF” for “48-well plate.NVS_GPCR_rNTS”, “[…]” for “Filter-based”, “NVS_GPCR_rCRF,” for “NVS_GPCR_rNTS,”
# as §2
# [8] = target: rat Histamine Receptor (H3), Hrh3 (gene 85268) (UniProt Q9QYN8); test: NVS_GPCR_rH3: NovaScreen (NVS) G Protein-Coupled Receptor Assay for rat Histamine Receptor (H3) (AID 2283303)
# Chain of rat Histamine Receptor (H3), Hrh3 (gene 85268) (Q9QYN8 whole entry, looked up): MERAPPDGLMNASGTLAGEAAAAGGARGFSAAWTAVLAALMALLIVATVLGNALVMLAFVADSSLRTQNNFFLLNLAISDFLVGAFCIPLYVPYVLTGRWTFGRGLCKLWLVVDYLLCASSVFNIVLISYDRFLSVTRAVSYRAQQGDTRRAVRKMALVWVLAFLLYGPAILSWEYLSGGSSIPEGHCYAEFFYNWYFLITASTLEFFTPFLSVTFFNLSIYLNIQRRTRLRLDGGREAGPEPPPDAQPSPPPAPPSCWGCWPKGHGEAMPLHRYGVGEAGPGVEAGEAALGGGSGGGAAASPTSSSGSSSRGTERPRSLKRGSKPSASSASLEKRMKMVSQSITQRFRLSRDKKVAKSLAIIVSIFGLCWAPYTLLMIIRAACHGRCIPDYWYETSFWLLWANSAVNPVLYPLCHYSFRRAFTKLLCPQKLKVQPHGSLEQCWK
# Procedure, shortened: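 Filter-binding radioligand competition on rat forebrain membranes, 1 h incubation; compounds screened at 25 µM in duplicate and followed in concentration series to 50 µM, loss of bound signal vs DMSO.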
# Adra2b (gene 24174) = Adra2b (gene 24174) (UniProt P19328); test: NVS_GPCR_rmAdra2B: NovaScreen (NVS) G Protein-Coupled Receptor Assay for hybird cells Adrenergic, Alpha 2B Receptor (Adra2B) (AID 2283306)
# Chain of Adra2b (gene 24174) (P19328 whole entry, looked up): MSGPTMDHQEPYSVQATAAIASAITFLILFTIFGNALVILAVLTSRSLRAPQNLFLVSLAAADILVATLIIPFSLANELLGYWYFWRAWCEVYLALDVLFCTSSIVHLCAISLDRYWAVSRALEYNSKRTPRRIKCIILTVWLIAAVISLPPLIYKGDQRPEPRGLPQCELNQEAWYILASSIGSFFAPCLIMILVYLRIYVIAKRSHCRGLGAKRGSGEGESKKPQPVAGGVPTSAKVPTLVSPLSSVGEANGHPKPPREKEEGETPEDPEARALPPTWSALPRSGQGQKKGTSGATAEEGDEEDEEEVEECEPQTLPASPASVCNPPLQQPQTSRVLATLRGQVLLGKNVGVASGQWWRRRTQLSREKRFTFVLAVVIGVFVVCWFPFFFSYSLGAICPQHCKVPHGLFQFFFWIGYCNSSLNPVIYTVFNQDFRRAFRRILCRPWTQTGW
# Procedure, shortened: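 Compounds screened first at 25 uM in duplicate, with actives followed up in concentration-response; specific radioligand displacement from hybrid neuroglioma/blastoma cell membrane preparations measured by filter scintillation counting after 1 h, normalized to DMSO.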
# [9] = target: rat Adrenergic Receptor, Alpha 2 (Adra2), Non-selective Binding, Adra2a (gene 25083) (UniProt P22909); test: NVS_GPCR_rAdra2_NonSelective: NovaScreen (NVS) G Protein-Coupled Receptor Assay for rat Adrenergic Receptor, Alpha 2 (Adra2), Non-selective Binding (AID 2283299)
# Chain of rat Adrenergic Receptor, Alpha 2 (Adra2), Non-selective Binding, Adra2a (gene 25083) (P22909 whole entry, looked up): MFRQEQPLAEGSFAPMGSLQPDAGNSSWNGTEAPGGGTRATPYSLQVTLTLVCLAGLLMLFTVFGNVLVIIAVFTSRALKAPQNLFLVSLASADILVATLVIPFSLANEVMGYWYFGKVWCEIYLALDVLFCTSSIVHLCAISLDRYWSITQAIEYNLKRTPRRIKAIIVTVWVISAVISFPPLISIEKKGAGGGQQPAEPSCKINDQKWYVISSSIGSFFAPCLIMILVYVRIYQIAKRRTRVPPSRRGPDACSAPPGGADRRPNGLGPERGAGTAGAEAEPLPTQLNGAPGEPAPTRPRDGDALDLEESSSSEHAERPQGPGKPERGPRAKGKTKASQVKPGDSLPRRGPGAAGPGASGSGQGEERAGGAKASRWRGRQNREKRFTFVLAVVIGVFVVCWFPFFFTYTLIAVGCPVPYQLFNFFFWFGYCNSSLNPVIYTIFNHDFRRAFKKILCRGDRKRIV
# Procedure, shortened: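 Filter-based scintillation counting of radioligand binding to rat cortical membrane receptors, measured 1.25 hours post-dosing; loss of signal versus DMSO indicates displacement. Initial single-concentration duplicate at 25 uM, then concentration series.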
smiles,measurement,setting,value
CCC(C)(C)C(=O)OC1=C(c2ccc(Cl)cc2Cl)C(=O)OC12CCCCC2,outcome,[1],inactive
CC(C)(C)C(O)C(Oc1ccc(Cl)cc1)n1cncn1 (stereo not given),AC50,[2],38.2 µM (active)
same,outcome,[2],inactive
N#Cc1c(Cl)c(Cl)c(Cl)c(C#N)c1Cl,outcome,[3],inactive
Oc1ccc(Cl)cc1Cc1ccccc1,outcome,[4],inactive
same,outcome,[2],inactive
CNC(=O)/C=C(\C)OP(=O)(OC)OC,outcome,[5],inactive
CC(C)N(C(=O)COc1nnc(C(F)(F)F)s1)c1ccc(F)cc1,outcome,[3],inactive
CCOCN(C(=O)CCl)c1c(C)cccc1CC,outcome,[6],inactive
O=[N+]([O-])c1c(Cl)c(Cl)c(Cl)c(Cl)c1Cl,outcome,[7],inactive
O=C(Nc1ccccc1)Nc1cnns1,outcome,[7],inactive
same,outcome,[8],inactive
same,outcome,Adra2b (gene 24174),inactive
same,outcome,[2],inactive
same,outcome,[6],inactive
CCCN(CCOc1c(Cl)cc(Cl)cc1Cl)C(=O)n1ccnc1,AC50,[9],1.85 µM (active)
same,AC50,Adra2b (gene 24174),3.65 µM (active)
same,outcome,[2],inactive
CC[C@H](C)[C@H]1O[C@]2(C=C[C@@H]1C)C[C@@H]1C[C@@H](C/C=C(\C)[C@@H](O[C@H]3C[C@H](OC)[C@@H](O[C@H]4C[C@H](OC)[C@@H](O)[C@H](C)O4)[C@H](C)O3)[C@@H](C)/C=C/C=C3\CO[C@@H]4[C@H](O)C(C)=C[C@@H](C(=O)O1)[C@]34O)O2 (tested in a mixture with another compound),AC50,[3],9.49 µM (active)
O=[N+]([O-])/N=C1\NCCN1Cc1ccc(Cl)nc1,AC50,[1],8.29 µM (active)
